CDC25B-CDK2 inh – human CDC25B-CDK2/CyclinA binding inhibition | HTRF CDC25B-CDK2/CyclinA binding, anti-His/anti-Flag; hits give high values | z-score (no concentration beside the values) | 94,000 compounds, 0.72% hits; in the data active means z-score above about 3.2
HIV TAR-Tat – HIV-1 TAR-Tat binding disruption. HIV-1 TAR RNA, Tat peptide displacement FRET; hits give high values. z-score (test concentration not listed). 100,000 compounds, 0.6% hits. AID 1259389; active means z-score of 3 or more in at least 2 runs
* marks the source's active call; other numbers are inactive results; x = no result shown. Most compounds without a hit are left out; they make up all but 0.86% or so of the library.

SMILES	CDC25B-CDK2 inh	HIV TAR-Tat
COC(=O)c1ccc(C2/C(=C(/O)c3ccc(C)cc3)C(=O)C(=O)N2c2cccnc2)cc1 (stereo not given)	12.2*	0.97
CCc1ccc(C2c3c(oc4ccc(C)cc4c3=O)C(=O)N2CCCN2CCOCC2)cc1 (stereo not given)	-1.08	-0.83
O=C1C(=O)N(Cc2ccccc2)c2ccccc21	0.31	2
Cc1ccccc1N1CSC2=C(C#N)C(c3ccc(F)cc3)CC(=O)N2C1 (stereo not given)	4.36*	-1.91
Cc1cc2c(NC(=O)Nc3ccc(C(C)(C)C)cc3)cccc2nn1	-1.97	x
Cc1ccc2nc(C(=O)O)cc(N3CCOCC3)c2c1	-0.52	0.59
CCCN(C(=O)C(=O)Nc1ccc2nc3n(c(=O)c2c1)CCCCC3)c1ccc(F)cc1	-3.34	x
Clc1cccc(CN2CCN(C3CCCCCC3)CC2)c1	0.4	x
Cc1c(C(=O)NCCN(C)C)sc2nc3n(c(=O)c12)CCCCC3	x	1.04
CC(C)C(=O)N(c1cc2sc(=O)oc2c2ccccc12)S(=O)(=O)c1cccs1	6.95*	0.5
COC(=O)c1cc2sccc2n1CC(=O)N(C)c1ccccc1	-1.2	1.15
CCOC(=O)c1cnc2ccc(Br)cc2c1Nc1ccc(N(C)C)cc1	-0.69	7.66*
Cc1cccnc1NC(=O)Nc1ccc2c(c1)N(C)C(=O)CS2	5.7	-1.46
CCOC(=O)C(C)c1nc2ccccc2[nH]c1=O (stereo not given)	-0.92	x
COc1ccc(-c2noc(NCCCN3CCCC3)n2)cc1	x	-1.08
CCc1nnc(NC(=O)Cn2c(=O)sc3ccccc32)s1	-0.08	x
O=C1CSc2ccc(S(=O)(=O)NCc3ccco3)cc2N1	x	1.7
C(=C\CSc1ccccn1)/CSc1ccccn1	-1.31	x
Cc1ccc(/C(O)=C2/C(=O)C(=O)N(CC3CCCO3)C23C(=O)N(C)c2ccccc23)cc1F (stereo not given)	0.18	16.2*
CC1(C(=O)O)NCCc2c1[nH]c1ccccc21 (stereo not given)	10.4*	-2.2
C/C(=N\N=C1\NC(=O)C(CC(=O)Nc2ccc(C)c(Cl)c2)S1)c1ccc(F)cc1 (stereo not given)	1.64	x
CCN1CCN(c2cc(NCCO)c3c4c(onc24)-c2ccccc2C3=O)CC1	1.11	15.3*
CCOC(=O)c1sc2ccccc2c1S(=O)(=O)Nc1cc(C)cc(C)c1	x	-0.45
Cc1ccc2cc(NC(=O)C3CC(=O)N(Cc4ccc(F)cc4)C3)ccc2n1 (stereo not given)	6.57*	x
Cc1ccc(/C=C/c2nn3c(-c4ccoc4C)nnc3s2)cc1	-1.26	0.92
SMILES	CDC25B-CDK2 inh	HIV TAR-Tat
Cc1ccc(N2C(=O)c3ccccc3C2Nc2cccnc2)nc1 (stereo not given)	11.7*	-0.5
CN1CCN(c2cc(NCC(=O)O)c3c4c(onc24)-c2ccccc2C3=O)CC1	3.85*	0.58
Oc1[nH]c2ccccc2c1N=Nc1nc(-c2ccccc2)c2cc(Br)ccc2n1	-2.91	x
Cc1nc2nc(CN)nn2c(C)c1CCC(=O)NCC1CCN(CCc2cccs2)CC1	1.13	0.96
O=C(O)CCSc1ncnc2c1sc1cccc(F)c12	-0.58	5.38*
O=C1c2ccccc2-c2onc3c(N4CCN(c5ccc(F)cc5)CC4)cc(NCCO)c1c23	6.3	2.35
O=C(NC(NC(=S)Nc1cccc2ccccc12)C(Cl)(Cl)Cl)c1ccccc1F (stereo not given)	5.27*	x
CCCCCCCCCCCCCCCC(=O)OC[C@H](O)[C@H]1OC(=O)C(O)=C1O	x	17.2*
Oc1ccc2ncccc2c1C(Nc1ccccn1)c1ccc(Cl)cc1 (stereo not given)	2.58	2.14
Oc1ccc2ccccc2c1C1Nc2cccc3cccc(c23)N1	-1.01	14.8*
NC(=O)c1nc(Nc2ccccc2)sc1NC(=O)Cc1cccs1	x	-0.59
Cc1ccc(/C(O)=C2\C(=O)C(=O)N(c3nccs3)C2c2ccc(F)cc2)cc1 (stereo not given)	0.56	0.97
Cc1ccc2c(c1)N(CCO)/C(=C/c1sc3ccccc3[n+]1C)S2	-1.5	-0.61
O=C(c1ccco1)N1CCN(S(=O)(=O)c2ccc(F)cc2)CC1	x	16.6*
Cc1ccc(C2CC(=O)N3CN(C4CCCC4)CSC3=C2C#N)cc1 (stereo not given)	0.66	0.26
CC1(C(=O)NC2CCCC2)Cn2c(c(-n3cccc3)c3ccccc32)C(=O)N1Cc1ccccn1 (stereo not given)	x	0.22
O=C(NC1CC1)c1ccc2cccc(O)c2n1	x	1.69
COc1ccc(-c2noc(N3CCN(C)CC3)n2)cc1	x	0.72
CC(C)(C)NC(=O)C1CCC(CNS(=O)(=O)c2ccc3c(c2)CCCC(=O)N3)CC1 (stereo not given)	x	0.57
Cc1ccc2c(=O)cc(CSCC(=O)Nc3nnc(C(C)C)s3)[nH]c2c1	x	2
CSc1nnc(S/C(C(C)=O)=C(/C)O)s1	16*	x
O=C(O)c1ccccc1Nc1cc(N2CCCC2)c2noc3c2c1C(=O)c1ccccc1-3	2.44	7.52*
O=C(Cn1c(=O)oc2cc(S(=O)(=O)NC3CCCCC3)ccc21)NC1CCCC1	-1.13	0.89
Cc1ccccc1N1CSC2=C(C#N)C(c3cccs3)CC(=O)N2C1 (stereo not given)	5.09*	0.89
COc1cc(NS(=O)(=O)c2ccc3c(c2)NC(=O)CC(C)S3)cc(OC)c1 (stereo not given)	x	1.23
SMILES	CDC25B-CDK2 inh	HIV TAR-Tat
c1cnc2sc(N3CCC4(CC3)OCCO4)nc2c1	-2.25	x
O=C(CSc1nc(-c2ccccc2)nc2cc(=O)[nH]n12)Nc1cccc(F)c1	x	-0.04
CCSc1nnc(NC(=O)CSc2ncnc3c2oc2ccccc23)s1	-2.82	x
O=S(=O)(c1cccc(F)c1)N1CCN(Cc2ccc3c(c2)OCO3)CC1	-1.27	x
Cc1oc(-c2ccc(F)cc2)cc1-c1nn2c(-c3ccoc3C)nnc2s1	1.81	17.9*
O=C(Cn1cc(S(=O)(=O)N2CCCCC2)c(S(=O)(=O)N2CCCCC2)c1)N1CCCC1	x	-3.38
COc1ccc(-c2cc(C3CCN(c4nc(N)c5cc(OC)c(OC)cc5n4)CC3)[nH]n2)cc1OC	19.8*	x
O=c1c(O)c(-c2ccc(O)c(O)c2)oc2cc(O)ccc12	x	3.65
O=C(OCC1CC2C=CC1C2)c1cc2ccccc2oc1=O (stereo not given)	-2.04	x
O=[N+]([O-])c1ccc(/C=C/C2Oc3ccccc3C3CC(c4cccs4)=NN23)o1 (stereo not given)	1.48	13*
Cc1oc2ccc(NS(=O)(=O)c3ccc(Cl)cc3)cc2c1C(=O)O	3.91	23.2*
CCOC(=O)C1=C(C(=O)OCC)SC(=C2C(=S)C(C)(C)Nc3ccc(C)cc32)S1	18.6*	1.2
O=C(Cn1c(=O)oc2ccccc21)N(Cc1cccs1)C1CCCC1	x	2.36
O=S(=O)(Nc1ccc(Oc2ccc(F)cc2)cc1)c1ccc(Cl)cc1	12.5*	x
CCN(CC)S(=O)(=O)N(CC(=O)O)CC(=O)O	x	0.75
O=C(Nc1nnc(SCc2ccccc2Cl)s1)c1csnn1	-2.1	0.68
